# CRFBP-R2 block: antagonists of CRF-BP/CRF-R2 complex, primary screen, cell-based, HEK293, calcium dye fluorescence, uHTS | inhibition, % at 11.8 µM | CRF-induced calcium fluorescence | 0.59% of 350,000 active | AID 588475, 2011;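 active means inhibition of the ligand-induced calcium signal above about 50% at the single tested concentration, limit read from the data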
# Cardiac RTF inh: cardiac RTF calcium sensitivity inhibitors, primary screen, biochemical, IANBD-TnC fluorescence, EC70 calcium; Troponin I, cardiac muscle (Homo sapiens) + Troponin T, cardiac muscle (Homo sapiens) + …; IANBD-labeled cardiac RTF, Ca2+ fluorescence; inhibition, % at 7.15 µM; 0.12% of 340,000 active; AID 493244, 2011;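 active means inhibition above the mean inhibition of all tested compounds plus 3 SD, cut at about 17% in these data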;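 further: assay run at fixed EC70 calcium of 1.6 mM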
# cardiac RTF act: cardiac RTF calcium sensitivity activators, primary screen, biochemical, IANBD-TnC fluorescence, EC20 calcium; IANBD-labeled TnC RTF fluorescence at EC20 calcium; 0% EC20 calcium, 100% full calcium; activation, % at 7.2 µM; 0.24% of 340,000 active;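 active means activation above the mean over all tested compounds plus 3 SD, cut at about 30% in these data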;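 further: rise in fluorescence read as greater calcium sensitivity of cardiac thin filaments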
# CRFBP-R2 agonist: agonists of CRF-BP/CRF-R2 complex, primary screen, cell-based, HEK293, calcium dye fluorescence, uHTS | calcium dye fluorescence (FLIPR); percent of saturating CRF peptide response | activation, % at 13.2 µM | 0.46% of 350,000 active | AID 588473, 2011;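 active means activation of at least 50%, plus an integration ratio under a set limit after plate pattern correction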;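 further: plate controls were neutral control wells without compound for no effect and CRF at EC100 for full effect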
# Myeloid diff MLP: induction of myeloid progenitor differentiation, primary screen, cell-based, flow cytometry, MLPCN library. ER-HoxA9 myeloid progenitors, lysozyme-GFP differentiation. calls only at 10 µM. 1% of 360,000 active. AID 624256, 2012;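 active means normalized GFP-positive differentiation at or above the plate's own cutoff, the solvent-only control mean plus 3 SD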;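 further: cells exposed to compound for four days before flow analysis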
# Myeloid diff: inducers of myeloid progenitor differentiation, confirmation, cell-based, GFP/Mac1 flow cytometry, cherry pick 01 | shares compounds with Myeloid diff MLP | ER-HoxA9 myeloid progenitors, GFP/Mac1 double-positive flow | calls only | 2% of 2,300 active | AID 651706, 2012;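 active means share of green or green-and-red cells above 9 and 9% in run 1 or 4 and 3% in run 2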
# GFP autofluor: flagged as fluorescent in myeloid differentiation counter-screen | ER-HoxA9 myeloid progenitors, no estrogen, GFP autofluorescence flow cytometry; vehicle wells 0%, positive control 100% | fluorescence response, % (test concentration not listed) | shares compounds with Myeloid diff MLP | 7.4% of 2,300 active | AID 651707;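 active means over 5% cells positive for green fluorescent reporter, or over 2% positive for both it and APC stain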;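 further: range taken on the double positive population between DMSO and positive control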
# * marks the source's active call; other numbers are inactive results; i = inactive; nt = not tested or not shown; + = active, no number. This is a sample that favours compounds with a hit; in the whole collection about 2.2% have one here.
SMILES,CRFBP-R2 block,Cardiac RTF inh,cardiac RTF act,CRFBP-R2 agonist,Myeloid diff MLP,Myeloid diff,GFP autofluor
Cc1ccc(S(=O)(=O)N(CC(=O)Nc2ccc(C)cc2C)C(=O)N2CCN(C)CC2)cc1,26,-5,-1,0,i,nt,nt
COC(=O)c1ccccc1NC(=O)Oc1ccc(F)cc1,10,-5,6,4,i,i,0
CCN(CC)c1ccc(C2NC(=O)NC(C)=C2C(=O)Nc2ccccc2)cc1 (stereo not drawn),14,-7,4,1,+,i,7.5*
COc1ccc(N2CCN(S(=O)(=O)c3ccc4c(c3)NC(=O)C(C)S4)CC2)cc1 (stereo not drawn),-4,-5,-4,-1,i,nt,nt
CCN(Cc1ccncc1)Cc1c(O)ccc2cc(Br)ccc12,-5,nt,nt,-3,i,nt,nt
CCCc1c(C(=O)N/N=C/c2ccccc2C(F)(F)F)nnn1-c1nonc1N,5,-5,-7,0,i,nt,nt
CN(C)S(=O)(=O)c1ccc(Cl)c(C(=O)Nc2nc3ccccc3[nH]2)c1,-24,-5,-5,3,i,nt,nt
CCOc1ccccc1N(CC(=O)NC1CCCCC1)S(=O)(=O)c1ccc(C)cc1,-21,-8,1,5,+,i,0
COCCNC(=O)C(c1cccs1)N(C(=O)Cn1nnc2ccccc21)c1ccc(OC)cc1 (stereo not drawn),2,5,-1,1,i,nt,nt
O=C(O)C1CCCN1c1ncnc2c1oc1ccccc12 (stereo not drawn),2,-4,2,0,+,i,6.6*
COC[C@@H]1CCCN1[C@H]1CS(=O)(=O)N[C@@H]1COCc1ccccc1,nt,nt,nt,nt,i,nt,nt
COc1cc(O)oc1C=Nc1ccccc1,-8,-7,-3,0,+,i,0
CS(=O)(=O)Nc1cccc(NC(=O)C2Cc3c(-c4ccccc4)ccnc3O2)c1 (stereo not drawn),nt,nt,nt,nt,+,i,0
CCn1cc(CNC(=O)c2c(-c3c(Cl)cccc3Cl)noc2C)c(C)n1,-1,11,7,-3,i,nt,nt
CC(C)C(=O)N1CCC1(C)C(=O)NCc1ccc(F)cc1Cl (stereo not drawn),nt,nt,nt,nt,i,nt,nt
COc1ccc2c(C)nc(Nc3nc(C)cc(C)n3)nc2c1,1,0,0,1,i,i,35*
CCOC(=O)c1cc2sccc2n1CC(=O)N1CCCc2ccccc21,5,-8,9,0,+,i,0
CC(C)N(Cc1cc2ccccc2[nH]c1=O)C(=O)C1CCCCC1,-3,3,-4,1,i,i,0
O=C(CSc1nnnn1-c1ccccc1)NCC1(N2CCOCC2)CCCCC1,0,-5,3,1,i,i,3
Cc1noc(/C=C/Nc2ccc(F)cc2F)c1[N+](=O)[O-],-7,5,5,3,i,nt,nt
CCOC(=O)C1=C(O)/C(=C/c2ccc(-c3ccccc3C(=O)O)o2)SC1=Nc1ccc(C)cc1,-26,-19,1,43,i,nt,nt
Cc1ccccc1-n1ncc2c1CC(C)(C)CC2NC(=O)C1=CC(=O)CC(C)(C)O1 (stereo not drawn),0,-3,5,1,i,nt,nt
CSc1nc(N)nc2c1ncn2CC(=O)N1CCN(Cc2c(C)cc(C)cc2C)CC1,9,-4,-5,1,i,nt,nt
CC1=CC(C)(C)N(C(=O)CNC2CCCCC2)c2cc(C)ccc21,-15,6,2,-1,+,i,0
CCC1c2ccc(C)n2CCN1C(=O)Nc1ccccc1C(=O)OC (stereo not drawn),-2,-14,8,4,i,nt,nt
SMILES,CRFBP-R2 block,Cardiac RTF inh,cardiac RTF act,CRFBP-R2 agonist,Myeloid diff MLP,Myeloid diff,GFP autofluor
COc1ccccc1C(=O)NCCC(=O)N1CC(=O)Nc2ccccc21,5,-3,-4,-1,+,i,0
CC(C(=O)N1CCc2ccccc21)N1CCN(c2cccc(C(F)(F)F)c2)CC1 (stereo not drawn),0,-1,-2,0,+,i,0
Cn1c(C(=O)N[C@@H](C(=O)O)c2ccccc2)cc2cc(F)ccc21,2,-1,1,1,i,nt,nt
COc1ccc2c(c1)CCC(C)N2S(=O)(=O)c1ccc(C2CNC(=O)C2)cc1 (stereo not drawn),4,-2,-4,0,nt,i,0
CCc1ccc(/C=C/c2c([N+](=O)[O-])c(=O)n(C)c(=O)n2C)cc1,11,5,-4,-3,i,i,1
CC(C)OC(=O)NC(C)(C)COC(=O)Nc1cccc(Cl)c1,-23,0,-2,0,i,i,0
COc1ccc([C@H]2C[C@H](n3cc(-c4ccc(F)cc4)nn3)[C@@H](O)CN2CC2CCCCC2)cc1,1,nt,nt,1,+,i,0
CCCS(=O)(=O)NC(=O)C1(C)CCN(C(=O)c2ccco2)C1 (stereo not drawn),nt,nt,nt,nt,i,nt,nt
COc1cc(/C=C2\CCC(C3CCCC3)C2=O)cc(OC)c1OC (stereo not drawn),-16,-2,-3,3,i,nt,nt
COc1ccc(N2C(=O)CN=C2Nc2nc(C)cc(C)n2)cc1OC,-10,-10,-5,-1,+,i,0
O=C(Cc1cn2ccsc2n1)NCCc1ccc(F)cc1,-10,-5,1,-1,i,i,0
COc1ccc(-n2c(Cc3cccn3C)nnc2SCC(=O)Nc2ccccc2)cc1,2,-2,1,-1,i,nt,nt
COc1ccccc1C(c1nnnn1Cc1ccco1)N1CCN(c2cccc(C)c2C)CC1 (stereo not drawn),21,3,-8,1,i,i,0
CC(=O)c1c(N2CCOCC2)[nH]c(-c2ccccc2)nc1=S,-23,0,10,7,+,+,0
CCC1c2ccc(C)n2CCN1C(=O)Nc1cc(Cl)ccc1OC (stereo not drawn),42,-23,9,0,nt,i,1
CCN(CC)c1ccc(C=C(c2nnnn2-c2ccc(C)cc2)c2nnnn2-c2ccc(C)cc2)cc1,-18,-8,8,23,i,i,2
CCOC(=O)C1=CCN(S(=O)(=O)c2ccc(C)cc2)C1c1cccc(C)c1 (stereo not drawn),nt,nt,nt,nt,i,nt,nt
O=C(CNC(=O)c1ccccc1F)NCc1cccnc1,2,4,-7,0,i,nt,nt
